The supplement of paper PMC11732987, “Enantioselective OTUD7B fragment discovery through chemoproteomics screening and high-throughput optimisation” (Communications Chemistry, 2025)

Tests used:
Test in all cases: log2 ratio of Biotin-Ahx-Ub-VS probe labelling (fragment/DMSO); higher = less target engagement (more negative = stronger competition), active = hit call of the paper (q ≤ 0.05, log2 ratio ≤ -1)
Details in all cases: compound concentration: 200 uM; treatment time: 3 h
OTUD6B = molecular target: T1, OTUD6B (UniProt Q8N6M0)
T1 sequence (whole entry): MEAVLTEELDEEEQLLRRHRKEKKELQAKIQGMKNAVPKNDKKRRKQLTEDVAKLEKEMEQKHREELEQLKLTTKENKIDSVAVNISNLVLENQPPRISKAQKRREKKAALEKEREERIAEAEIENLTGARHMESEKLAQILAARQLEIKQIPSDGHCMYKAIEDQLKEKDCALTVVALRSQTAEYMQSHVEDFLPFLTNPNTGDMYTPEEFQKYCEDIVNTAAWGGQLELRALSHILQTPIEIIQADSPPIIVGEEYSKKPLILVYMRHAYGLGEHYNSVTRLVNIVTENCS
Summary of the method: (§1)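 Labelling with Biotin-Ahx-Ub-VS (0.5 µM final, 1 h) followed a 3 h triplicate treatment of HEK293T lysate (495 µg per sample, Tris/CHAPS/IGEPAL buffer with protease inhibitors) with fragment at 200 µM or vehicle. Labelled DUBs were NeutrAvidin-enriched, digested with LysC and trypsin, and run by diaPASEF LC-MS/MS. The values, average log2 fragment/vehicle ratios by unpaired t-test, come from global-median-normalised Spectronaut label-free quantities. Proteins with ≥2 unique peptides were used.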

OTUD7B = molecular target: T2, OTUD7B (UniProt Q6GQQ9)
T2 sequence (whole entry): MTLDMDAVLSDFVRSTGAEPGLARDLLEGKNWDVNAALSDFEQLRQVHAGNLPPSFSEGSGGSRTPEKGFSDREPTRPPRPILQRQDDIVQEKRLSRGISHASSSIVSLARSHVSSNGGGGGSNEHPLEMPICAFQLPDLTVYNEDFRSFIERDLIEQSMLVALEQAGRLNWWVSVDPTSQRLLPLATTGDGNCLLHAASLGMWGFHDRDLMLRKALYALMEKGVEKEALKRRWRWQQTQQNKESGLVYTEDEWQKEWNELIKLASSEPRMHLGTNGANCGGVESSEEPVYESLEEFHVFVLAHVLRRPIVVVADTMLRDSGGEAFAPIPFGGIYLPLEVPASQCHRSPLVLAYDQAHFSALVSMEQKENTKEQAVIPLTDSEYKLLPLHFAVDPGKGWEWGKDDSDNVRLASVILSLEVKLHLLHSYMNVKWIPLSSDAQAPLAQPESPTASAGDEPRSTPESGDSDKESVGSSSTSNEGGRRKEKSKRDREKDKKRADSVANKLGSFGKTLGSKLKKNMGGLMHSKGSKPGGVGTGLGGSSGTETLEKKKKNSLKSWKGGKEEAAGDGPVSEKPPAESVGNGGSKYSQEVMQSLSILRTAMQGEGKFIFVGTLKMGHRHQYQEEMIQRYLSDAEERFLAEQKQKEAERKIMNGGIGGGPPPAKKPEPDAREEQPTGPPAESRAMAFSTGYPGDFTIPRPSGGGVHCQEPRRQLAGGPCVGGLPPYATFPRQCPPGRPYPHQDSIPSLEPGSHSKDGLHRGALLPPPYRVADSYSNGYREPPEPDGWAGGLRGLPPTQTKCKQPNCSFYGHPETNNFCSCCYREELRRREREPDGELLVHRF
Summary of the method: as §1

PRPF8 = PRPF8 (UniProt Q6P2Q9)
Summary of the method: as §1

PSMD7 = molecular target: T3, PSMD7 (UniProt P51665)
T3 sequence (whole entry): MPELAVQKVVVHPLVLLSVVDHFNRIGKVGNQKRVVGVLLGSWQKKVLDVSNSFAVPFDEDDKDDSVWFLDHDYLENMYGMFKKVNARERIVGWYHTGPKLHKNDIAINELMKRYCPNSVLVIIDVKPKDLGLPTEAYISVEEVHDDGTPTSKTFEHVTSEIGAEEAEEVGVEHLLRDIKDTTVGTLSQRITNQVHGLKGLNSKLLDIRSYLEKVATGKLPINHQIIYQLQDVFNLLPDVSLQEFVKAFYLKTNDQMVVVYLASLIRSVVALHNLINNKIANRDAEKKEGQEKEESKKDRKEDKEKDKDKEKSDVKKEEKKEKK
Summary of the method: as §1

UCHL1 = UCHL1 (UniProt P09936)
UCHL1, sequence (P09936 whole entry, looked up): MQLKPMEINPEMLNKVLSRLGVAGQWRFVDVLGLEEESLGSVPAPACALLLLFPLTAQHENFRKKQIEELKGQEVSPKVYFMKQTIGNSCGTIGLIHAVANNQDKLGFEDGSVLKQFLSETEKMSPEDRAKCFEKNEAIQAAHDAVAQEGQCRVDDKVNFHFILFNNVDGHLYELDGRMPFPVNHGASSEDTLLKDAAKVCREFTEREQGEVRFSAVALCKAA
Summary of the method: as §1

UCHL3 = molecular target: T4, UCHL3 (UniProt P15374)
T4 sequence (whole entry): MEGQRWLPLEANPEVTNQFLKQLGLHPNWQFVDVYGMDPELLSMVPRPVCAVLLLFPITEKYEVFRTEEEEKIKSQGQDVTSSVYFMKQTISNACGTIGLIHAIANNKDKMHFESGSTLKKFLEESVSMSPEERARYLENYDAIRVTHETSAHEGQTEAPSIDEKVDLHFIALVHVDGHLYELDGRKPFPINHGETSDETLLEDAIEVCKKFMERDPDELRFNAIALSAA
Summary of the method: as §1

UCHL5 = molecular target: T5, UCHL5 (UniProt Q9Y5K5)
T5 sequence (whole entry): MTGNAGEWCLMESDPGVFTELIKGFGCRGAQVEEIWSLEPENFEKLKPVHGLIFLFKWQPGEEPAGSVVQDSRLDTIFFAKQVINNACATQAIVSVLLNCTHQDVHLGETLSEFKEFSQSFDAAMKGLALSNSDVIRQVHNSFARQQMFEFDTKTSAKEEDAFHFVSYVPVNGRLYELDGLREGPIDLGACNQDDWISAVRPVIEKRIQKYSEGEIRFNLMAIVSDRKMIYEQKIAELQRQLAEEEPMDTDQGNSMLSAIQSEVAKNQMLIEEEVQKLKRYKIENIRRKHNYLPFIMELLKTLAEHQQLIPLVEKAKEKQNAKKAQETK
Summary of the method: as §1

USP10 = USP10 (UniProt Q14694)
USP10, sequence (Q14694 whole entry): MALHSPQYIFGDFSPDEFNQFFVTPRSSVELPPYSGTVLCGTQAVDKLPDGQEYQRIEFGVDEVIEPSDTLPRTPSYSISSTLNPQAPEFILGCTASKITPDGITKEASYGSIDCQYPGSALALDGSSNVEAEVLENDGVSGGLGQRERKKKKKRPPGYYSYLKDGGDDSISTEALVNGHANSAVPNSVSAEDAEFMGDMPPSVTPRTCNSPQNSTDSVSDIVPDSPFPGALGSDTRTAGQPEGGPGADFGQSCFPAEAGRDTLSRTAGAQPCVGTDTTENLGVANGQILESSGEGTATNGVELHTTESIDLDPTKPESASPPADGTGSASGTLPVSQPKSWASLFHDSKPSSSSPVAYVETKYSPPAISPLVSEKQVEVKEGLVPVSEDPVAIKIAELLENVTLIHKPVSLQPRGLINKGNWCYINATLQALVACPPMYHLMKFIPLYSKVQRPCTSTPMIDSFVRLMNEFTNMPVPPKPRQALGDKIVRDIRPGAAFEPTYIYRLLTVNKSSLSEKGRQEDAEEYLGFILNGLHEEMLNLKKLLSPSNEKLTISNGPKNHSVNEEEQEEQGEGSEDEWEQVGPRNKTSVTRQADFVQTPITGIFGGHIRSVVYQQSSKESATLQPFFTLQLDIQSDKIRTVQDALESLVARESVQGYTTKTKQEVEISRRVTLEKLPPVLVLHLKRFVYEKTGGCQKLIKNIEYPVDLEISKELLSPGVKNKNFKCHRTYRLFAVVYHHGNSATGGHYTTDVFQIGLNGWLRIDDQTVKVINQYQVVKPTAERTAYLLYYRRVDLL
Summary of the method: as §1

USP15 = molecular target: T6, USP15 (UniProt Q9Y4E8)
T6 sequence (whole entry): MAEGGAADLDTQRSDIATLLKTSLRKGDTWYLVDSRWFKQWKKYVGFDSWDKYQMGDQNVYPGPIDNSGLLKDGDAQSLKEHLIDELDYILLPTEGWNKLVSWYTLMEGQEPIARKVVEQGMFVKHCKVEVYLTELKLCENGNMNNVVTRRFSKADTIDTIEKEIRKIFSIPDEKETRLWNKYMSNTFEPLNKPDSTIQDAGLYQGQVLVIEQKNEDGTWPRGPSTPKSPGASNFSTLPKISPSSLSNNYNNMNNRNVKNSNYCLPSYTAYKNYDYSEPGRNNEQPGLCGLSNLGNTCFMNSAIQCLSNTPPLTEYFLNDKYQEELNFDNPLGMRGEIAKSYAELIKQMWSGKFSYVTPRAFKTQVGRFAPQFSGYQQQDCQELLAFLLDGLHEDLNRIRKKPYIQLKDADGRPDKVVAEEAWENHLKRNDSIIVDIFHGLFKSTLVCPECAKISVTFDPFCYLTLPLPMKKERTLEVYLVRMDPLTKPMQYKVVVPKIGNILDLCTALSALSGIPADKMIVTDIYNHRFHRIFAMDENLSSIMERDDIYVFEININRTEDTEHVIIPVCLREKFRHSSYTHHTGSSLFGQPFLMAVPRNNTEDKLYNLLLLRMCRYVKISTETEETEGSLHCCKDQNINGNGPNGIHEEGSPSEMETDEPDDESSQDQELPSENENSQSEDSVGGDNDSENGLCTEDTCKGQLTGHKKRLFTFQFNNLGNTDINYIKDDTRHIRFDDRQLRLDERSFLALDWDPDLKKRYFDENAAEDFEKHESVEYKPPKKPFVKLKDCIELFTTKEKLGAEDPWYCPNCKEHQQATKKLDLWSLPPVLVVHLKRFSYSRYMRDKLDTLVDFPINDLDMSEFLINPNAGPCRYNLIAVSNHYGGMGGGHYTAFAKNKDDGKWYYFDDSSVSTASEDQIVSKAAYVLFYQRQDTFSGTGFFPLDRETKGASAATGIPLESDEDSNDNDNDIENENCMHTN
Summary of the method: as §1

USP16 = USP16 (UniProt Q9Y5T5)
USP16, sequence (Q9Y5T5 whole entry, looked up): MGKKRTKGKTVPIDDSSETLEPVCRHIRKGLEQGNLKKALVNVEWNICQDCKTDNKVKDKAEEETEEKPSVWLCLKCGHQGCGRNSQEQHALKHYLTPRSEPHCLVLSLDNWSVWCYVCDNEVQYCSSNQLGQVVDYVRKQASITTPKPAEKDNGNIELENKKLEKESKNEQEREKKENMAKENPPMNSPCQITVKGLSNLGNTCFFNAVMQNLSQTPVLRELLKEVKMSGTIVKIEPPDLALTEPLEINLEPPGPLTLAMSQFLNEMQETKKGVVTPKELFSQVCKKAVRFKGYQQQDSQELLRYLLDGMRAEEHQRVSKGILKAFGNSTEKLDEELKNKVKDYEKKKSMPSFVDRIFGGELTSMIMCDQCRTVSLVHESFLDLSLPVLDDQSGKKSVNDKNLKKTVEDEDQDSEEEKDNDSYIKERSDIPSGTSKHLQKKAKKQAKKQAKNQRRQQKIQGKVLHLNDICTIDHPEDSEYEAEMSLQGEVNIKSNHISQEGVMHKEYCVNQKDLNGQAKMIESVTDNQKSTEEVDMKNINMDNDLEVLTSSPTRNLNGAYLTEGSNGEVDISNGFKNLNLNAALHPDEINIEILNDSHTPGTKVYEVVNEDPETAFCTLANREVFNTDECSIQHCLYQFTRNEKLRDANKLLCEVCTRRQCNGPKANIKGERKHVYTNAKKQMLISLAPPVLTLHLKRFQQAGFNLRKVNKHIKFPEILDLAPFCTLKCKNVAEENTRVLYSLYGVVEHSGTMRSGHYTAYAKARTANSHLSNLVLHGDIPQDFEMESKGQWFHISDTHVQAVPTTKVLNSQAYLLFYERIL
Summary of the method: as §1

Measured: log2 ratio of Biotin-Ahx-Ub-VS probe labelling

Cc1ccc(C)c(Oc2ccc(CNC(=O)CCl)cn2)c1.Cl
active: OTUD7B -1.04 | UCHL1 -1.3 | UCHL3 -1.04
inactive: OTUD6B -0.139 | PRPF8 -0.126 | PSMD7 -0.306 | UCHL5 -0.435 | USP10 -0.166 | USP15 -0.359 | USP16 -0.0509
